The values below come from PubChem BioAssay AID743331 (Broad Institute, 2014).

Unmarked numbers belong to inactive results.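 How the source made its calls: active means falling cell viability signal whose fitted half-effect concentration is at most twice the highest valid tested dose; inconclusive means flat curve with 30 to 70 percent loss, or poor fit; inactive means the rest.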

The nature of this assay: HepG2 cell cytotoxicity, dose response, cytotoxicity control, plate reader, dry powder, set 8 (AID 743331). The note with it: HepG2 viability, CellTiter-Glo ATP luminescence, 72 h; series mostly up to 15 µM; activity change, negative = cytotoxicity: at the top concentration. For orientation: Cellular ATP, detected with luciferase, serves as a proxy for viable cell number.
Regarding `Cc1cnc(NC(=O)c2cc(S(=O)(=O)N(C)C)ccc2C2CCCC2)s1`, the “activity change, negative = cytotoxicity” value was 1.69%.

Turning to `Cc1cnc(NC(=O)c2cc(S(=O)(=O)N(C)C)ccc2N2CCC2)s1`, the “activity change, negative = cytotoxicity” value is -4.57%.

For the compound `COc1ccc2sc(NC(=O)c3cc(S(=O)(=O)N(C)C)ccc3N3CCCC3)nc2c1`, the “activity change, negative = cytotoxicity” value is 36.4%.

In the case of `Cc1cnc(NC(=O)c2cc(S(=O)(=O)N3CCCCC3)ccc2N2CCCC2)s1`, the “activity change, negative = cytotoxicity” value was 1.41%.

For `Cc1csc(NC(=O)c2cc(S(=O)(=O)N(C)C)ccc2N2CCCC2)n1`, the “activity change, negative = cytotoxicity” value was -5.77%.

As for `COc1ccc2nc(NC(=O)c3cc(S(=O)(=O)N(C)C)ccc3N3CCCC3)sc2c1`, the “activity change, negative = cytotoxicity” value is -6.47%.

In the case of `CN(C)S(=O)(=O)c1ccc(N2CCCC2)c(C(=O)Nc2cccc(F)c2)c1`, the “activity change, negative = cytotoxicity” value was -9.24%.

For the compound `Cc1cnc(NC(=O)c2cc(S(=O)(=O)N(C)C)ccc2N2CCCC2)s1`, the “activity change, negative = cytotoxicity” value is -14.3%.

Consider `CN(C)CCCN(Cc1cc2ccccc2[nH]c1=O)C(=O)Nc1ccccc1`, for which the “activity change, negative = cytotoxicity” value is -8.85%.

For `Cc1cnc(NC(=O)c2cc(S(=O)(=O)N3CCCC3)ccc2N2CCCC2)s1`, the “activity change, negative = cytotoxicity” value was 2.46%.

In the case of `CCN(CC)c1ccc(S(=O)(=O)N(C)C)cc1C(=O)Nc1ncc(C)s1`, the “activity change, negative = cytotoxicity” value is -2.29%.

Take `COc1cccc2sc(NC(=O)c3cc(S(=O)(=O)N(C)C)ccc3N3CCCC3)nc12`: the “activity change, negative = cytotoxicity” value is 7.99%.

`CN(C)CCCN(Cc1cc2ccccc2[nH]c1=O)C(=O)NCc1ccccc1`: the “activity change, negative = cytotoxicity” value was -1.32%.

Consider `Cc1ccc(NC(=O)c2cc(S(=O)(=O)N(C)C)ccc2N2CCCC2)cc1`, for which the “activity change, negative = cytotoxicity” value is -1.89%.

Consider `Cc1cnc(NC(=O)c2cc(S(=O)(=O)N(C)C)ccc2N(C)C)s1`, for which the “activity change, negative = cytotoxicity” value is 1.98%.

For `CN(C)S(=O)(=O)c1ccc(N2CCCC2)c(C(=O)Nc2nccs2)c1`, the “activity change, negative = cytotoxicity” value was -1.58%.

For `Cc1cnc(NC(=O)c2cc(S(=O)(=O)N3CCOCC3)ccc2N2CCCC2)s1`, the “activity change, negative = cytotoxicity” value is -0.67%.

For the compound `CN(C)S(=O)(=O)c1ccc(N2CCCC2)c(C(=O)Nc2nc3ccccc3s2)c1`, the “activity change, negative = cytotoxicity” value is -6.07%.

On to `CN(C)S(=O)(=O)c1ccc(N2CCCC2)c(C(=O)Nc2ccccc2)c1`, for which the “activity change, negative = cytotoxicity” value is 2.08%.
